Among all 69,000 compounds or so, about 8,600 (12%) showed an effect of 50% or more. The entries come from a sample that favours strong results as a whole.
These molecules were tested on Plasmodium berghei (assay: Screen against P. berghei liver stage (PbLuc), transformed with Luciferase, at 10uM). Conditions: tested at 10 uM.
Format: functional, HepG2

Compound	INHIBITION
CCn1cc(S(=O)(=O)N2CCN(S(=O)(=O)c3ccc(Br)s3)CC2)c(C)n1	24.2%
O=C(NC1CCCc2nc(N3CCOCC3)ncc21)C1CCCC1 (stereo unspecified)	-5.71%
CCC(=O)N1CCC(Cc2ccccc2-c2ccccc2F)(C(N)=O)C1 (stereo unspecified)	29.2%
O=C(CCNC(=O)c1ccoc1)Nc1c(F)cccc1F	-16.7%
Cc1ccc(NCCCNC(=O)C2CC3(CCNCC3)CN2C)nc1 (stereo unspecified)	37.1%
CN1CCN(C(=O)NCCc2ccc(F)cc2)[C@H]2CS(=O)(=O)C[C@H]21	52.2%
CNC(=O)CNC(=O)Nc1cc(-c2ccccc2)ns1	73.3%
CN(Cc1cnc(N)nc1)C(=O)c1coc(COc2ccccc2)n1	27.6%
O=C(NCc1ccco1)[C@H]1C[C@@H]2CCN(c3ncccn3)C[C@H]2O1	9.51%
O=C(NCC(=O)N1CC2(CCCC2)c2c(F)cccc21)C1CC1	40.5%
CCc1ccccc1CNC(=O)NCc1cnn(C)c1	13.9%
O=c1cc(Cn2ccnc2)nc2n1CCCN(Cc1ccc(F)cc1)C2	-3.52%
COc1cc(NC(=O)C2CC(=O)N(c3cccc(Br)c3)C2)ncn1 (stereo unspecified)	63.8%
COc1c(CNCc2ccnc(N3CCCCC3)c2)c(C)nn1C	87.3%
Cc1nn(C)c(C)c1-c1cnc(C2CCCN(C)C2)cn1 (stereo unspecified)	-28.6%
Cc1cc(N2CCCC(c3nncn3C3CC3)C2)ncn1 (stereo unspecified)	53.5%

Compound	INHIBITION
CN(Cc1ccon1)C(=O)C1CC(=O)N(Cc2cccnc2)C1 (stereo unspecified)	-49.3%
CC(CCc1ccccc1)N1CCC(C(=O)NCc2ccccc2)CC1 (stereo unspecified)	46.7%
Cc1cc(NC(=O)NCC(c2ccc(C)o2)N2CCOCC2)n(C)n1 (stereo unspecified)	45.7%
COc1ccc(C(O)CNC(=O)NCc2nc(C)cs2)cc1 (stereo unspecified)	9.14%
COc1cc(-c2cc(C3CCOC3)c(C#N)c(N)n2)ccc1O (stereo unspecified)	53%
COC(=O)c1cnc2c(c(C)nn2C)c1OC	66.8%
Cc1cnc(CN(C)C2CCN(Cc3nc4ccccc4s3)C2)o1 (stereo unspecified)	15.3%
Cc1n[nH]c(C)c1C1CCCN1C(=O)NCC(=O)Nc1ccccc1 (stereo unspecified)	22%
CN1C[C@@H]2C[C@H](C(=O)Nc3cccnc3)[C@H](C1)O2	41.6%
O=C(c1ccccn1)N1CCc2c(nc(N3CCCC3)[nH]c2=O)C1	50%
Cn1c(=O)oc2ccc(S(=O)(=O)N3CCC(c4ccccc4)C3)cc21 (stereo unspecified)	-5.26%
CC(=O)N1CC[C@@]2(O)CCCC[C@H]2[C@@H]1c1ccccc1	45%
NC(=O)c1ccc(C(=O)N2CCCC(n3ccnc3)C2)s1 (stereo unspecified)	23.4%
COc1cc(CN2CCC(COCc3ccccc3)CC2)cc(OC)c1	33.7%
Cc1cc(C(=O)N2CC[C@@H]3CN(c4ncccn4)CCO[C@@H]3C2)c(C)o1	33.5%
